Data published in PubChem BioAssay AID652068 (The Scripps Research Institute Molecular Screening Center, 2013).
Among all 4,300 compounds or so, about 4,000 (93%) were called active.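 The calls were made as follows: active = inhibition above its plate's cutoff, the mean test-well inhibition plus 3 SD (cut at about 4.8% in these data); inactive = the rest.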 So high a share suggests a set chosen from earlier hits. The list is a sample of the results.

Assay: DNA CAG/GTC dye complex inhibitors – biochemical, fluorescence, TO-PRO-1 dye, d(CAG) DNA oligo, counter-screen for rCAG RNA repeat binder project (AID 652068);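 also: 0% = DNA dye mix with DMSO and 100% = 100 µM mitoxantrone; hits displace the dye from DNA and so lower well fluorescence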
Conditions: d(CAG) DNA oligo TO-PRO-1 dye displacement, at 3 µM, hits give high values

Compound | inhibition
CCOC(=O)c1cc2cc(-c3c(C(=O)OCC)oc4cc(O)cc(O)c4c3=O)ccc2o1 | 10.2% (active)
Cc1ccc(NC(=O)CSc2sc3c(O)cc(=O)[nH]c3c2C#N)cc1C | 11.8% (active)
CC(=O)Nc1ccc(S(=O)(=O)N(CCc2ccccc2)CC(=O)N/N=C/c2ccc(C(=O)O)cc2)cc1 | 5.27% (active)
O=C(COC(=O)c1ccc(NS(=O)(=O)c2cccs2)cc1O)Nc1ccc(F)cc1 | 5.07% (active)
COc1ccc(-c2cc(=O)oc3cc(OCC(=O)N[C@@H](Cc4c[nH]c5ccccc45)C(=O)O)ccc23)cc1 | 26.4% (active)
COc1cc(OC)c(S(=O)(=O)Nc2ccccc2C(=O)O)cc1S(=O)(=O)Nc1ccccc1C(=O)O | 6.92% (active)
CC(C)=CCCC1(C)C=Cc2c(ccc3c2[nH]c2cc(O)c(C)cc23)O1 (stereo not drawn) | 15.3% (active)
N#Cc1c(-c2ccccc2)nc(SCc2ccc([N+](=O)[O-])cc2)[nH]c1=O | 17.4% (active)
Cc1ccc(S(=O)(=O)N2[C@@H](c3cccc4ccccc34)C(C(=O)O)=C[C@H]2C(C)(C)C)cc1 | 15.6% (active)
O=C(O)c1ccc(NN=CC2=C(N3CCOCC3)/C(=C/c3ccccc3)CC2)cc1 | 30.8% (active)
Cc1ccc(NC(=O)CC2S/C(=N/N=C3\CCCc4ccccc43)NC2=O)cc1 (stereo not drawn) | 17.1% (active)
CSc1ccc(C=Nn2c(-c3ccc(F)cc3)n[nH]c2=S)cc1 | 11.3% (active)
CC1(C(=O)NS(=O)(=O)c2ccc(C#N)cc2)CCN1C(=O)c1ccc(C2CCCCC2)cc1 (stereo not drawn) | 14.9% (active)
COc1ccc(Cl)cc1-n1c(=S)sc2c(=O)n(-c3ccc(F)cc3)c(SCC(=O)O)nc21 | 8.24% (active)
C=CCNc1nc(N)c(C(=C(C#N)C#N)c2ccccc2)s1 | 9.76% (active)
O=C(O)c1ccc(NC(=O)c2cn(-c3ccccc3)nc2-c2ccc(Cl)cc2)cc1 | 23.2% (active)
CC(C)c1nc(SCC(=O)Nc2cccc(C(=O)O)c2)c2c3c(sc2n1)CCCC3 | 20% (active)
O=C(Nc1ccc2c(c1)CCC2)c1cccc(S(=O)(=O)Nc2ccccc2Cl)c1 | 10.7% (active)
CC(Oc1ccc2c(-c3ccccc3)cc(=O)oc2c1)C(=O)NC(Cc1c[nH]c2ccccc12)C(=O)O (stereo not drawn) | 16.9% (active)
Fc1cccc(Cc2c(-c3cccc(Cl)c3)nc3ccc(Br)cn23)c1 | 12.8% (active)
C=CCn1c(=S)[nH]c2scc(-c3ccco3)c2c1=O | 15.4% (active)
Cc1cc2nc(-c3ccco3)c(Cc3cccc(F)c3)n2c(C)c1Br | 11.8% (active)
O=[N+]([O-])c1cc(Cl)cc(/C=N/NC(=S)Nc2cc(S(=O)(=O)N3CCOCC3)ccc2Cl)c1O | 84.8% (active)
